An excerpt weighted towards active compounds, which were near 4.5% of everything screened.
DRV1 agonist: agonists of human resolvin D1 receptor DRV1 (GPR32) | O75388 | activation, % at 76.9 µM | CHO-K1 GPR32 beta-arrestin PathHunter luminescence, 90 min; zero percent set by DMSO-only wells | actives 2.5% (n = 48,000);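 active = activation of at least 60% and not above a set upper limit, about 1 call in 100 departs from these limits; inconclusive = activation of 40% to 60%, or above that upper limit; inactive = activation under 40%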
Target sequence (O75388 whole entry, looked up): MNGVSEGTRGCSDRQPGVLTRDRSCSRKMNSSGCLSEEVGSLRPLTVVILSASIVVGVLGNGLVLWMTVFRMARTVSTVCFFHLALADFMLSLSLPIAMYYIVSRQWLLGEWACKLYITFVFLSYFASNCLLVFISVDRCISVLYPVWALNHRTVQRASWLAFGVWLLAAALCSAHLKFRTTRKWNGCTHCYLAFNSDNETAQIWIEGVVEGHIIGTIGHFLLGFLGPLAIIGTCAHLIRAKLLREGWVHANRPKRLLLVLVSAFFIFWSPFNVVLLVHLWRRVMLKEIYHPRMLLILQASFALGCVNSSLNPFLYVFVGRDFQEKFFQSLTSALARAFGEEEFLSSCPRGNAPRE
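Agonism was scored as beta-arrestin recruitment to ProLink-fused GPR32 in stably transfected CHO-K1 cells, giving a chemiluminescent beta-Gal signal; compounds were incubated 90 min at 37 °C.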
HTT prom inh: HTT promoter inhibition | Potency, µM (series often up to 57.5 µM), actives largely listed as inhibitors | HEK293 HTT promoter firefly luciferase reporter, 24 h | actives 0.93% (n = 48,000); also: nearly all actives have a fitted effect of over 50% in size
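HEK293 Fluc reporter, 2,500 cells/well, 24 h pre-culture; cpds up to 57.5 uM final, 24 h 37 degrees C; Dual-Glo, 10 min RT; normalized vehicle = 0%, zero RLU = -100%.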
NTMT1 inh: inhibitors of human N-terminal methyltransferase NTMT1; Q9BV86; NTMT1 MTase-Glo SAH luminescence, purified enzyme; Potency, µM (doses to about 114 µM), most hits filed as inhibitors; actives 2.5% (n = 59,000); also: nearly all actives have a fitted effect of over 65% in size
Target sequence (Q9BV86 whole entry, looked up): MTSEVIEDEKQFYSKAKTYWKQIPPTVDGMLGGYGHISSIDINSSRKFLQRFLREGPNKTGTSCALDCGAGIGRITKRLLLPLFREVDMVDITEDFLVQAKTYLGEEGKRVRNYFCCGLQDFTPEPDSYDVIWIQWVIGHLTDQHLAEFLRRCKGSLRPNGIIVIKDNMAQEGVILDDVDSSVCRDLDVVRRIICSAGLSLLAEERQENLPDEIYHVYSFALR
HTT-AS act: HTT-AS promoter activation | Potency, µM (top dose mostly 57.5 µM), hits mostly activators | HEK293 HTT-AS promoter firefly luciferase reporter, 24 h; response scale: percent change from vehicle, -100% = no light | actives 0.24% (n = 48,000); also: nearly all actives have a fitted effect of over 55% in size
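HEK293 luciferase promoter-reporter cells (2,500/well) plated 24 h, then compounds added at up to 57.5 uM final for 24 h at 37 °C. Firefly luminescence by Dual-Glo, normalized to vehicle (0%) and zero RLU (-100%).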
SKOV3 invasion: blocks SKOV3ip1 adhesion and invasion in omental model. SKOV3ip1-GFP adhesion/invasion on 3D omental model, fluorescence. Potency, µM (titrated, usually from 45.8 µM), usual class: inhibitors. actives 0.1% (n = 46,000). AID 1963576; also: nearly all actives have a fitted effect of over 65% in size
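A 3D layer of primary human omental fibroblasts, mesothelial cells, fibronectin and collagen I, grown 48 hr, received SKOV3ip1-GFP cells in serum-free medium plus compounds at 0.36-46 umol/L. After 2 hr RT and 16 hr 37 C, fixed adherent GFP cells were counted; normalized to DMSO and tomatine.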
Hits are given with their value; . = inactive; ? = inconclusive; / = no result shown; ! = not active in a repeat; [ ] = dose if it differs, or a comment. Unless noted, calls follow the shape of the dose curve; as a rule, active = well fitted curve in the direction sought with a large enough effect; inconclusive = small, poorly fitted or top-dose-only effect, or another doubt; inactive = no such curve, though single readings can be large; an effect the other way counts as inactive or inconclusive.

SMILES | DRV1 agonist | HTT prom inh | NTMT1 inh | HTT-AS act | SKOV3 invasion
CCCc1cc(=O)[nH]c(Nc2cccc(Cl)c2Cl)n1 | 87 | / | / | / | .
COc1ccc(Cn2c(C(=O)O)c(CNCc3ccc(C)o3)c3ccc(OC)cc32)cc1 | 74.6 | . | . | . | .
CN(C)CCOc1ccc(-c2nc(-c3ccc4c(c3)CC/C4=N/O)c(-c3ccncc3)[nH]2)cc1 | / | / | 25.1µM | / | /
O=C1CC(c2nc(-c3ccccc3)no2)CN1c1ccccc1 (stereo not given) | 65 | . | . | . | .
O=C(Nc1ccc(F)cc1)N1CCc2ccccc2C1c1ccc(C(F)(F)F)cc1 (stereo not given) | / | / | . | / | /
Cc1ccc2c(c1)cc1c(=O)n(CC(=O)N3CCCCC3)nc(C)n12 | . | . | . | . | .
COc1cccc(CNc2ccc(S(=O)(=O)Nc3ccc(C4CCNCC4)cc3)cc2)c1O | / | / | 40µM | / | /
CCCOc1cccc(C(=O)Nc2ccc(-c3nc4ccccc4s3)c(Cl)c2)c1 | . | . | . | . | ?
CC(C)CCC(=O)CC1c2ccccc2C(=O)N1c1ccc2ccc(Cl)nc2n1 (stereo not given) | / | / | . | / | /
CC(C)C(=O)OCc1cc(=O)n2nc(C3CCCCC3)sc2n1 | . | . | . | . | .
Cc1ccc(CNS(=O)(=O)c2ccc3[nH]c4c(c3c2)CCCC4)cc1 | 72 | . | . | . | .
CCOc1ccccc1CNC(=O)c1ccc2nc(N3CCC(C)CC3)sc2c1 | . | 1.78µM | . | . | .
COc1ccc(CNC(=O)C(=O)NCC(c2cccnc2)N2CCN(c3ccccc3F)CC2)cc1 (stereo not given) | . | 13µM | . | . | .
CCc1ccccc1NS(=O)(=O)c1ccc2[nH]cc(C(=O)N(CC(C)C)CC(C)C)c(=O)c2c1 | . | . | . | . | .
COc1ccc(C(=O)Nc2ccccc2)cc1S(=O)(=O)Nc1ccc(Br)cc1 | 90 | . | . | . | .
COc1ccc(-c2noc(N3CCC(C(=O)N4CCN(c5ccccc5OC)CC4)CC3)n2)cc1 | . | 12.6µM | . | . | .
Cc1ccc(S(=O)(=O)Nc2ccccc2C(=O)Nc2nc(-c3ccccc3)c(C)s2)cc1 | / | / | . | / | /
Cc1ccccc1NCc1cccn1-c1nnc(N2CCC(C)CC2)s1 | . | . | . | . | .
O=c1c2cc3c(nc2ncn1Cc1ccc(Cl)cc1)CCCC3 | . | . | ? | . | .
O=C(O)[C@H]1O[C@H](Oc2cc3oc(-c4ccccc4)cc(=O)c3c(O)c2O)[C@H](O)[C@@H](O)[C@H]1O | / | . | . | ? | .
C1CCN2CC3C[C@@H](CN4CCCC[C@@H]34)[C@H]2C1 | / | / | . | / | /
CCN1CCN(Cc2ccc(-c3cc4c(NC(C)c5ccccc5)ncnc4[nH]3)cc2)CC1 (stereo not given) | / | / | 14µM | / | /
CCCOc1ccccc1C(=O)Nc1ccc(-c2nc3ccc(C)cc3s2)cc1 | . | . | . | 2.2µM | ?
CCc1nnc2c(Nc3ccc(N(CC)CC)cc3C)nc3ccccc3n12 | . | . | 89µM | . | .
O=c1cc(-c2ccccc2)oc2cc(O)c(O)c(O)c12 | / | . | 28µM! | ? | .
SMILES | DRV1 agonist | HTT prom inh | NTMT1 inh | HTT-AS act | SKOV3 invasion
CCc1ccc(NC(=O)C2CCN(c3nc(-c4ccc(OC)cc4)no3)CC2)cc1 | . | ? | . | . | .
CC1CCN(c2nc3ccc(C(=O)NCCc4ccc(S(N)(=O)=O)cc4)cc3s2)CC1 | . | 0.398µM | 89.1µM | ? | .
Cc1cc(C)cc(-n2c(C)cc(C(=O)C(=O)Nc3ccccc3F)c2C)c1 | . | . | . | ? | .
COCCOc1ccc2c(c1)ncn2-c1ccc2cccc(N3CCC(N)CC3)c2n1 | / | ? | 35µM! | . | .
COc1cc(NC(C)CCCN)c2ncccc2c1 (stereo not given) | . | . | 40µM | . | /
Cc1ccc(NC(CNS(=O)(=O)c2ccc(Cl)cc2)c2ccccc2)cc1 (stereo not given) | . | ? | . | . | .
O=C1/C(=C/c2ccc(O)c(O)c2)Oc2ccccc21 | / | / | 28µM | / | /
Oc1c(C(c2ccc(Cl)cc2Cl)N2CCN(Cc3ccccc3)CC2)sc2nc(-c3ccco3)nn12 (stereo not given) | . | . | . | . | .
CCOC(=O)c1oc2c(c1C)-c1nn(Cc3ccccc3Cl)cc1CC2 | . | ? | . | . | .
CCc1ccc(NCc2cccn2-c2nnc(N3CCCCCC3)s2)cc1 | . | 10µM | . | . | .
[Cl][In]([Cl])[Cl] | . | . | 3.2µM | . | /
COc1ccc2[nH]cc(CCNC(=O)Nc3ccccc3)c2c1 | 66.8 | . | . | . | .
CC(=O)N/N=C/c1ccc([N+](=O)[O-])o1 | 68 | . | . | . | /
COc1ccc(-c2noc(N3CCC(C(=O)Nc4ccc(F)cc4Cl)CC3)n2)cc1 | . | 1.78µM | . | . | .
Cc1c(Cl)ccc2sc(N3CCN(C(=O)C4CC4)CC3)nc12 | 76.5 | . | ? | . | .
CN(C)C(=O)COC(=O)Cc1ccc(OC(=O)c2ccc(N=C(N)N)cc2)cc1 | . | ? | ? | ? | .
CCCCCCCCCCCCCCCC(=O)OC(CC(=O)O)C[N+](C)(C)C (stereo not given) | . | / | / | / | /
COc1ccccc1OCCCSc1nc(-c2ccc(C(C)(C)C)cc2)nc2cc(=O)[nH]n12 | 75.1 | / | / | / | .
CC1CCCC(O)CCC/C=C/c2cc(OS(=O)(=O)O)cc(O)c2C(=O)O1 (stereo not given) | / | / | 13µM | / | /
COc1cccc(C(=O)Nc2ccc(-c3nc4ccc(C)cc4s3)cc2)c1OC | . | . | . | . | .
COc1ccc(-c2noc(N3CCC(C(=O)N4CCN(c5cccc(C)c5C)CC4)CC3)n2)cc1 | . | ? | . | . | .
O=C(NCCc1ccccc1)c1c[nH]c2ccc(S(=O)(=O)Nc3ccccc3F)cc2c1=O | . | . | . | . | .
Oc1c(C(c2ccccc2Cl)N2CCN(Cc3ccccc3)CC2)sc2nc(-c3ccco3)nn12 (stereo not given) | 94 | . | . | . | .
COc1c(C)c2c(c(O)c1C/C=C(\C)CCC(=O)OCCN1CCOCC1)C(=O)OC2 | . | . | . | . | /
O=C(CSc1oc(-c2ccco2)nc1S(=O)(=O)c1ccc(Cl)cc1)Nc1ccc(F)cc1 | . | . | . | . | .
O=C(NCCN1CCC(n2c(=O)[nH]c3ccccc32)CC1)c1ccc2ccccc2c1 | / | / | . | / | /
COc1ccc2c(CNCCc3ccco3)c(C(=O)O)n(Cc3ccc(C)cc3)c2c1 | 89.4 | . | . | . | .
Cc1ccc(CCNC(=O)CN2CCN(Cc3ccc(Cl)cc3)C2=O)cc1 | 60 | . | . | . | .
COc1cccc(OCc2nc3ccccc3n2Cc2ccccc2)c1 | . | . | . | . | .

Assay outcomes as filed in PubChem.
